{
  "source": "paper PMC7862700",
  "about": "“An all-to-all approach to the identification of sequence-specific readers for epigenetic DNA modifications on cytosine”",
  "assay_in_all_cases": "DAPPL (digital affinity profiling via proximity ligation, sequencing); 10 mM Tris-HCl pH 7.5, 50 mM NaCl, 1 mM DTT, 4% glycerol, room temperature, 30 min; GST-TFs on glutathione beads, 16-mer random dsDNA library, 0.1% formaldehyde crosslink after washing; high values mean tight binding",
  "conditions_in_all_cases": "protein: recombinant; tags: N-terminal GST; dsDNA, one strand shown",
  "key": {"FLI1": {"target": "T1, FLI1 (Homo sapiens, UniProt Q01543 1-452)", "T1 sequence": "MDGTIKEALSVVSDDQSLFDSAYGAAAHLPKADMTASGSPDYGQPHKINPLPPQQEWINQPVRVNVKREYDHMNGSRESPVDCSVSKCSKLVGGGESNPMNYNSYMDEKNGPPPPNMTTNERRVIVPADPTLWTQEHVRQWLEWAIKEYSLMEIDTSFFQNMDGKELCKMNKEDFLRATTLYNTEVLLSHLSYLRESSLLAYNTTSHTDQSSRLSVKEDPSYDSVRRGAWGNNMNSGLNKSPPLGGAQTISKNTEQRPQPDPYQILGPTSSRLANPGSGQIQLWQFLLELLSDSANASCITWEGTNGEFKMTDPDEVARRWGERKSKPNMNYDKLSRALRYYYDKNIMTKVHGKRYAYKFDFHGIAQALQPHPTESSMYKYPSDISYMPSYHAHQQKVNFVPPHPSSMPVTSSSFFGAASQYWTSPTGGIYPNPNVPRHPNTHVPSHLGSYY", "how_it_was_run": "(§1)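 Human transcription factors were made in yeast as GST fusions, captured on glutathione beads and barcoded with DNA. With a tag-only sample included, the pool was incubated with 200 nmole of a random double-stranded 16-mer DNA library in Tris/NaCl/DTT/glycerol buffer at room temperature for 30 min, then crosslinked with 0.1% formaldehyde after washing, ligated by proximity, amplified and sequenced. For binding signal, each hexamer's read frequency for a factor is divided by its frequency for the tag-only sample.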"}, "ELK1": {"target": "T2, ELK1 (Homo sapiens, UniProt P19419 1-428)", "T2 sequence": "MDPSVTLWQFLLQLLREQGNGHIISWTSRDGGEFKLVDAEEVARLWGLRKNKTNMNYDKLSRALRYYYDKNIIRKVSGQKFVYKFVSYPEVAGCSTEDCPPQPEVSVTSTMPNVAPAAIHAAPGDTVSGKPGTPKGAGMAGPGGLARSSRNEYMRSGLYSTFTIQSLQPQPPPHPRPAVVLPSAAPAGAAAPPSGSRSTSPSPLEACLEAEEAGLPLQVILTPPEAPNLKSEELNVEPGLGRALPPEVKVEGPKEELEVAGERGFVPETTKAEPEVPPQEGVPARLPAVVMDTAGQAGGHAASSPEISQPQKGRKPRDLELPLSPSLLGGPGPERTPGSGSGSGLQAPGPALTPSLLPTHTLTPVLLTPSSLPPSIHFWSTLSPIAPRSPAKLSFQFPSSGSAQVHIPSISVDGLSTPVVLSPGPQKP", "how_it_was_run": "as §1"}, "GABPA": {"target": "T3, GABPA (Homo sapiens, UniProt Q06546 1-454)", "T3 sequence": "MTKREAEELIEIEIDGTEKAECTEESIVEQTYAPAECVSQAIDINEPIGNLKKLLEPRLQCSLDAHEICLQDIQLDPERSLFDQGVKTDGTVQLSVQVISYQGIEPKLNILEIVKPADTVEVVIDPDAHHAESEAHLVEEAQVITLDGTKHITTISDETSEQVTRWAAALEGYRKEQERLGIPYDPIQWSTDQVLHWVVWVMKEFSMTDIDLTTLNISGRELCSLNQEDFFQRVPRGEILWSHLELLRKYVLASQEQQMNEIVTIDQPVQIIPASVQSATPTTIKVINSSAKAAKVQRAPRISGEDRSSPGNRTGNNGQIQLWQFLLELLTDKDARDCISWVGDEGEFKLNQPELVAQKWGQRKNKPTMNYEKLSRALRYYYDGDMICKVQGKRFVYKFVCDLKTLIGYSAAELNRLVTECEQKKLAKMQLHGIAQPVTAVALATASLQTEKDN", "how_it_was_run": "as §1"}, "ERG": {"target": "T4, ERG (Homo sapiens, UniProt P11308 1-479)", "T4 sequence": "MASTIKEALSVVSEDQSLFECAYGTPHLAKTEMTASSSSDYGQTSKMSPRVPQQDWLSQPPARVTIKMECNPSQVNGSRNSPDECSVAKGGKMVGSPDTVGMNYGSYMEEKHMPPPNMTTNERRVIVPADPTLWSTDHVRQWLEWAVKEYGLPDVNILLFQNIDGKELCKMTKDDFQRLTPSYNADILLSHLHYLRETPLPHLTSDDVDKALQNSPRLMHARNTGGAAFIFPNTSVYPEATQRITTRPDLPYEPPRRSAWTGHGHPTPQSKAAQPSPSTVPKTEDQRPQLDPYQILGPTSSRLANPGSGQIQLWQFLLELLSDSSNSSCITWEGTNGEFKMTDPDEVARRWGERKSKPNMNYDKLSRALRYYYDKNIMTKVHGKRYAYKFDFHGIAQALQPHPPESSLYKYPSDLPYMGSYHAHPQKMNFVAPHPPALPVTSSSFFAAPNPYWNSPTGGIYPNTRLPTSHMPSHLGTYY", "how_it_was_run": "as §1"}, "ELF1": {"target": "ELF1 (Homo sapiens, UniProt P32519 1-619)", "sequence (P32519 whole entry)": "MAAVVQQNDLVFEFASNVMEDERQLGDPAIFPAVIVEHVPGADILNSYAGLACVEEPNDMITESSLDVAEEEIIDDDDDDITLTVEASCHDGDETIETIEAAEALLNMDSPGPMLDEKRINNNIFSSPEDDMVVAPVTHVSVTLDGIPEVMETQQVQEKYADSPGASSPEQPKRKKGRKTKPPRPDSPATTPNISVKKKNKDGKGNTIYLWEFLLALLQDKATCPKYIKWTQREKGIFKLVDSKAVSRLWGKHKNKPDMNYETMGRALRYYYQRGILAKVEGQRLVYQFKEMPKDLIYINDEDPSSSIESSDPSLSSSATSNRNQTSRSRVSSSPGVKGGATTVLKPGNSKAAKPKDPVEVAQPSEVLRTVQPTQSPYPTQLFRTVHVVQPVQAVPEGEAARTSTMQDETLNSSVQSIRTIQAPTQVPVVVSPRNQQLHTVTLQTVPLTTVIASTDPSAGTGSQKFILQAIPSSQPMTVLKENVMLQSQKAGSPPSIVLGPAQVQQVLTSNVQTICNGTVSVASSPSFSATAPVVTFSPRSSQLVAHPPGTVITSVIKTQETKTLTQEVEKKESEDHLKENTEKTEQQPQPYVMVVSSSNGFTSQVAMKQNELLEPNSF", "how_it_was_run": "as §1"}, "EHF": {"target": "T5, EHF (Homo sapiens, UniProt Q9NZC4 1-300)", "T5 sequence": "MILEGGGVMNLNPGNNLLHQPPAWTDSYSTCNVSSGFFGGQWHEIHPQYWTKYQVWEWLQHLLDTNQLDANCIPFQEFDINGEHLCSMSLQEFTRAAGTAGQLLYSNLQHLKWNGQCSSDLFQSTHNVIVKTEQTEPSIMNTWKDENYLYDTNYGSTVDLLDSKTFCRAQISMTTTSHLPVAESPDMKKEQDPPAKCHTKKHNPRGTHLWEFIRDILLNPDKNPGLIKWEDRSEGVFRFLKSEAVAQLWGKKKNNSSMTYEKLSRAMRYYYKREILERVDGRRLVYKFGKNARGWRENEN", "how_it_was_run": "as §1"}, "SPI1": {"target": "SPI1 (Homo sapiens, UniProt P17947 1-270)", "how_it_was_run": "as §1"}, "SPIB": {"target": "SPIB (Homo sapiens, UniProt Q01892 1-262)", "sequence (Q01892 whole entry)": "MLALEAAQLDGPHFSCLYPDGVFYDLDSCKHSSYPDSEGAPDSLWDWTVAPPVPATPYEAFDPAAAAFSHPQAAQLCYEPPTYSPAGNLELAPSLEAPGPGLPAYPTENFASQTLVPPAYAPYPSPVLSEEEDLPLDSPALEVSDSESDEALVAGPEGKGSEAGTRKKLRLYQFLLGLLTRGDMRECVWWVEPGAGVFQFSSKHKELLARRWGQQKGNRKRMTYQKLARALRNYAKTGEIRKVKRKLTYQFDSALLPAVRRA", "how_it_was_run": "as §1"}, "ELK3": {"target": "T6, ELK3 (Homo sapiens, UniProt P41970 1-407)", "T6 sequence": "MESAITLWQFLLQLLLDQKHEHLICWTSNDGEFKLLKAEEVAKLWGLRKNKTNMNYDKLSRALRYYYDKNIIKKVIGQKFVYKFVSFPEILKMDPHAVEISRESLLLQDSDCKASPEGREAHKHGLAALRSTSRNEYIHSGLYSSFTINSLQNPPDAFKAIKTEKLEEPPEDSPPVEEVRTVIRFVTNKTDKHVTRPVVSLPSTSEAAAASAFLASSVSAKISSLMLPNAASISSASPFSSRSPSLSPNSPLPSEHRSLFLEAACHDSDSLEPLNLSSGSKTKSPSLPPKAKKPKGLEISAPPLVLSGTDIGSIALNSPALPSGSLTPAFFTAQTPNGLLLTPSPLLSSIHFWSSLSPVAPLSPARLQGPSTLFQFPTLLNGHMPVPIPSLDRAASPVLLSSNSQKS", "how_it_was_run": "as §1"}, "FEV": {"target": "T7, FEV (Homo sapiens, UniProt Q99581 1-238)", "T7 sequence": "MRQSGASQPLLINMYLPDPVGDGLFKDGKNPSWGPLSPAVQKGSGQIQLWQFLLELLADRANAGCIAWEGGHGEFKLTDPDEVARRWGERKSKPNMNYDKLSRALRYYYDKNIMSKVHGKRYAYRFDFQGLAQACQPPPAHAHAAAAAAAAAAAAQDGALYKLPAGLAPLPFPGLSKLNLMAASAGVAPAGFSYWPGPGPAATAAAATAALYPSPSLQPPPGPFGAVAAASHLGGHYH", "how_it_was_run": "as §1"}, "ETV5": {"target": "ETV5 (Homo sapiens, UniProt P41161 1-510)", "sequence (P41161 whole entry)": "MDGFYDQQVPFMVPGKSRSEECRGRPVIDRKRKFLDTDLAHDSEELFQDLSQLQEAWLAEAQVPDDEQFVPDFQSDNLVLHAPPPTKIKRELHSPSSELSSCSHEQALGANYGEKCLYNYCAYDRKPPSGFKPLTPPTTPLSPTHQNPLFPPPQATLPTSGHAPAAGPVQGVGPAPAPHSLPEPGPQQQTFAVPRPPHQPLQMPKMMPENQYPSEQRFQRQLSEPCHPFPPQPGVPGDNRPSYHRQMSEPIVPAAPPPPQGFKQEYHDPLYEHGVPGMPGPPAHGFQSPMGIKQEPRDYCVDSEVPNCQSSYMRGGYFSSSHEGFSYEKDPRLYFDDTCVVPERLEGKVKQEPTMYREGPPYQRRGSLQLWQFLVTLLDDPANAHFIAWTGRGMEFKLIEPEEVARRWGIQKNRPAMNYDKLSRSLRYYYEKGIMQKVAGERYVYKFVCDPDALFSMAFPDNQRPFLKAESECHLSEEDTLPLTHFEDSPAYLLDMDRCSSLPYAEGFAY", "how_it_was_run": "as §1"}, "SPIC": {"target": "T8, SPIC (Homo sapiens, UniProt Q8N5J4 1-248)", "T8 sequence": "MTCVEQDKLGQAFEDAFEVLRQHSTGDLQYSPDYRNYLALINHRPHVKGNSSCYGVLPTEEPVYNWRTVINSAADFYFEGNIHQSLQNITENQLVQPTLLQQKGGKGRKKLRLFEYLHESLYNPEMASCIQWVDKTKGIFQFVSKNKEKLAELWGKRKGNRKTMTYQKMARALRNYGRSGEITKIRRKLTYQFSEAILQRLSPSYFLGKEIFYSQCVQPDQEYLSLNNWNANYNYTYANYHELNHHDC", "how_it_was_run": "as §1"}, "ELF4": {"target": "ELF4 (Homo sapiens, UniProt Q99607 1-663)", "sequence (Q99607 whole entry)": "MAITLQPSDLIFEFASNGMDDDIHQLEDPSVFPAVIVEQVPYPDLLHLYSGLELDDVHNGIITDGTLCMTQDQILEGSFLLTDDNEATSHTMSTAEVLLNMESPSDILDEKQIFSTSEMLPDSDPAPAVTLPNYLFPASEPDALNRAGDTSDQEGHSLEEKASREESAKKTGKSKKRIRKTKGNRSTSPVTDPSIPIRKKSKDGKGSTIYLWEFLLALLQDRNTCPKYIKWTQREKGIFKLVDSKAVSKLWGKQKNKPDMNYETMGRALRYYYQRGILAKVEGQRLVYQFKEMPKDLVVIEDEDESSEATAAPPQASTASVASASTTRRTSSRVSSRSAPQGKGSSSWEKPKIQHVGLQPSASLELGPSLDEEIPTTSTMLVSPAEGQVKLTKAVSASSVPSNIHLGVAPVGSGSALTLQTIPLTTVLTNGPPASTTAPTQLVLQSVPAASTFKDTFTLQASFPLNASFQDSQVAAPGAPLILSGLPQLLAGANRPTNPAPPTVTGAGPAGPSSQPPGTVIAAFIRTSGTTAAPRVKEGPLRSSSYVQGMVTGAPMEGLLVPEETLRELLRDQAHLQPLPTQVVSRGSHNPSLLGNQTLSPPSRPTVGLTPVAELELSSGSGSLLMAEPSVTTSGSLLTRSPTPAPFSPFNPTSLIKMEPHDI", "how_it_was_run": "as §1"}, "ELK4": {"target": "T9, ELK4 (Homo sapiens, UniProt P28324-2 1-405)", "T9 sequence": "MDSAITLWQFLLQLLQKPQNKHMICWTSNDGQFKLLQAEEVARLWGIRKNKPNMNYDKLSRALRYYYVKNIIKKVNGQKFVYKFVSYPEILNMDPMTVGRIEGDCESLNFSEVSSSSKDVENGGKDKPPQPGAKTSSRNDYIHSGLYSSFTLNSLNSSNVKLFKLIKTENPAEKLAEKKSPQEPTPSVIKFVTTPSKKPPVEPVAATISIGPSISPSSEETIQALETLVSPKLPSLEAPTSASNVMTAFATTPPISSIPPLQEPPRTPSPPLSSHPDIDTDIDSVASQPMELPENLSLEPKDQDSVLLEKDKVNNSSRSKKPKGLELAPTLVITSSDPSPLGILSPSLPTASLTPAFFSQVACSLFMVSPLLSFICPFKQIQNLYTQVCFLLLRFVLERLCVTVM", "how_it_was_run": "as §1"}, "ETV2": {"target": "T10, ETV2 (Homo sapiens, UniProt O00321 1-342)", "T10 sequence": "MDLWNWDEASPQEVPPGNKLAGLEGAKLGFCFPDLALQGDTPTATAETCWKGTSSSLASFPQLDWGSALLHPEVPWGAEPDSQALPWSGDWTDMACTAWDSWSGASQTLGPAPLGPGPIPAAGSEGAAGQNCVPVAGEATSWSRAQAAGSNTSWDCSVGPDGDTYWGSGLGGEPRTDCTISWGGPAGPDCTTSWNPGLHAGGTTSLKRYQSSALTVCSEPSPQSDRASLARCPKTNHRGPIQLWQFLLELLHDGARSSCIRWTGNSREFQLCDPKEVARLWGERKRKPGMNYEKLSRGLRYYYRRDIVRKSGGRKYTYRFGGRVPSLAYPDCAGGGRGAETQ", "how_it_was_run": "as §1"}, "ELF3": {"target": "T11, ELF3 (Homo sapiens, UniProt P78545 1-371)", "T11 sequence": "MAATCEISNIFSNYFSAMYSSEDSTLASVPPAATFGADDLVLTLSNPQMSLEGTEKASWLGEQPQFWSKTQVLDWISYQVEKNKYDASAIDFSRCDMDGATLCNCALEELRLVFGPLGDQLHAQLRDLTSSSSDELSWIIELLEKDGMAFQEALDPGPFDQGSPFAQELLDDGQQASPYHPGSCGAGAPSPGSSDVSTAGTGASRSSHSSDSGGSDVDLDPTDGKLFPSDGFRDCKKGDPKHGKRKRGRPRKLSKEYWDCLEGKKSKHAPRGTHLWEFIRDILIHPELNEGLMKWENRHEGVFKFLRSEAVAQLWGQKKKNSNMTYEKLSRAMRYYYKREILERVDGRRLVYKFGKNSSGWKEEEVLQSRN", "how_it_was_run": "as §1"}, "CRX": {"target": "CRX (Homo sapiens, UniProt O43186 1-299)", "sequence (O43186 whole entry)": "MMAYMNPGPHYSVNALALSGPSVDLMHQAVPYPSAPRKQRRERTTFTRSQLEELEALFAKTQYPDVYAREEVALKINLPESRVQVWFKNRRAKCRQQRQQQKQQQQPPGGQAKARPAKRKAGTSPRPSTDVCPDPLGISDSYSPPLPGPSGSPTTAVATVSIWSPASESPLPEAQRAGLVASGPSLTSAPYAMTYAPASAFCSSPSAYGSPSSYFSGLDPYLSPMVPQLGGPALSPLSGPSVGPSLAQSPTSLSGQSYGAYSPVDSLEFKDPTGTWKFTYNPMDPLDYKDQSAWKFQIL", "how_it_was_run": "as §1"}, "ETV1": {"target": "ETV1 (Homo sapiens, UniProt P50549 1-477)", "sequence (P50549 whole entry)": "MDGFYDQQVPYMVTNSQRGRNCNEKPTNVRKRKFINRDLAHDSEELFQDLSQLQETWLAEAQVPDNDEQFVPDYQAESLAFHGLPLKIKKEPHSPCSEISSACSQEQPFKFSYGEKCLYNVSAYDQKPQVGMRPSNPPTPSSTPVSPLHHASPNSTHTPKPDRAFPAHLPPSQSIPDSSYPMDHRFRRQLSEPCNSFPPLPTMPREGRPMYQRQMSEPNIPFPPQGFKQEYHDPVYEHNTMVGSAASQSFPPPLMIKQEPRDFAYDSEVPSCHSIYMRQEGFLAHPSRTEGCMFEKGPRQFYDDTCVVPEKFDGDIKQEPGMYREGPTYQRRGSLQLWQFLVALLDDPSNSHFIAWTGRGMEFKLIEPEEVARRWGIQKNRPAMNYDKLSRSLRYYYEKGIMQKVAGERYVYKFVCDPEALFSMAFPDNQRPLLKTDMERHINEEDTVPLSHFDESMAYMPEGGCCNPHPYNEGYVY", "how_it_was_run": "as §1"}},
  "data": [
    {"sequence": "TACCCA", "values": [
      {"measurement": "binding signal", "setting": "FLI1", "result": "1.01 fold enrichment (6-mer frequency, TF over GST control)"},
      {"measurement": "binding signal", "setting": "ELK1", "result": "1.09 fold enrichment (6-mer frequency, TF over GST control)"},
      {"measurement": "binding signal", "setting": "GABPA", "result": "1.12 fold enrichment (6-mer frequency, TF over GST control)"},
      {"measurement": "binding signal", "setting": "ERG", "result": "1.03 fold enrichment (6-mer frequency, TF over GST control)"},
      {"measurement": "binding signal", "setting": "ELF1", "result": "1.07 fold enrichment (6-mer frequency, TF over GST control)"},
      {"measurement": "binding signal", "setting": "EHF", "result": "1.05 fold enrichment (6-mer frequency, TF over GST control)"},
      {"measurement": "binding signal", "setting": "SPI1", "result": "1.09 fold enrichment (6-mer frequency, TF over GST control)"},
      {"measurement": "binding signal", "setting": "SPIB", "result": "1.1 fold enrichment (6-mer frequency, TF over GST control)"},
      {"measurement": "binding signal", "setting": "ELK3", "result": "1.09 fold enrichment (6-mer frequency, TF over GST control)"},
      {"measurement": "binding signal", "setting": "FEV", "result": "1.03 fold enrichment (6-mer frequency, TF over GST control)"},
      {"measurement": "binding signal", "setting": "ETV5", "result": "1.11 fold enrichment (6-mer frequency, TF over GST control)"},
      {"measurement": "binding signal", "setting": "SPIC", "result": "1.08 fold enrichment (6-mer frequency, TF over GST control)"},
      {"measurement": "binding signal", "setting": "ELF4", "result": "1.08 fold enrichment (6-mer frequency, TF over GST control)"},
      {"measurement": "binding signal", "setting": "ELK4", "result": "1.02 fold enrichment (6-mer frequency, TF over GST control)"},
      {"measurement": "binding signal", "setting": "ETV2", "result": "1.12 fold enrichment (6-mer frequency, TF over GST control)"},
      {"measurement": "binding signal", "setting": "ELF3", "result": "1.18 fold enrichment (6-mer frequency, TF over GST control)"},
      {"measurement": "binding signal", "setting": "CRX", "result": "1.08 fold enrichment (6-mer frequency, TF over GST control)"},
      {"measurement": "binding signal", "setting": "ETV1", "result": "1.03 fold enrichment (6-mer frequency, TF over GST control)"}
    ]}
  ]
}
